Here are results for 19 molecules from PubChem BioAssay (NCATS).

Inconclusive results are not listed. A call without a number means that no potency is given here. Calls of active or inactive are those of the source. The call rests on the fitted dose curve; in most records, active means well fitted curve in the direction sought with a large enough effect; inconclusive means small, poorly fitted or top-dose-only effect, or another doubt; inactive means no such curve, though single readings can be large; an effect the other way counts as inactive or inconclusive.

A short description of the first experiment: qHTS assay for cell viability of the p53RE-bla HCT-116 cell line (AID 743292). Further: nearly all actives have a fitted effect of over 55% in size. The conditions noted are these: p53RE-bla HCT-116 viability, ATP luminescence, 16 h; series mostly up to 95 µM. A digest of the protocol:
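ATP-based luminescence, 16 h compound exposure at 37 C, p53RE-bla HCT-116 cells at 4,000/well.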
Consider `O=C(NO)c1ccccc1`, for which the Potency result is “inactive”.
For `C1=CC2C3C=CC(C3)C2C1` (stereo unspecified), the Potency result is “inactive”.
Regarding `O=C(Oc1ccccc1)c1cccc(C(=O)Oc2ccccc2)c1`, the Potency entry is “inactive”.
As to `Cc1cc(C(C)(C)C)c(O)c(C(C)(C)C)c1`, the Potency entry is “inactive”.
Same read-out and setting: the same measure for `Nc1c2ccccc2nc2ccccc12`: “inactive”.

The nature of a further experiment: qHTS assay for measurement of the activity of small molecule inhibitors on Zika virus induced Caspase-3 activity in human astrocytoma cells (AID 1224859). To be noted: SNB-19 ZIKV-induced caspase-3/7, luminescence, 6 h; series mostly up to 45.7 µM. A digest of the protocol:
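Luminescent caspase-3/7 read-out (30 min reagent, room temperature) in human SNB-19 cells infected 6 h with ZIKV (2 FFU/cell) after 1 h compound pre-incubation; Data were normalised to uninfected and infected wells.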
(In general: In qHTS, concentration-response curves come from the screen itself.)
As for `CC1(C)S[C@@H]2[C@H](NC(=O)C(c3ccccc3)S(=O)(=O)O)C(=O)N2[C@H]1C(=O)O` (stereo partly specified), the outcome was inactive.
In the case of `O=C(NO)c1ccccc1`, the molecule was called inactive.
Same read-out and setting: the result for `C1=CC2C3C=CC(C3)C2C1` (stereo unspecified) reads “inactive”.
Regarding `Clc1ccc2c(c1)Nc1ccccc1S2`, the molecule was classed as inactive.
With `O=C(O)CNC(=O)CNC(=O)CNC(=O)CSC(=O)c1ccccc1`, the outcome was inactive.
`CN1CC(=O)N2[C@H](c3ccc4c(c3)OCO4)c3[nH]c4ccccc4c3C[C@@H]2C1=O`: the molecule was called inactive.
Regarding `COc1ccc2cc(C=O)ccc2c1`, the outcome was inactive.
In the case of `O=C(Nc1ccc(Cl)cc1)Nc1ccc(Cl)c(C(F)(F)F)c1`, the result was inactive.
Take `CC(C)=CCNc1ncnc2c1ncn2[C@@H]1O[C@H](CO)[C@@H](O)[C@H]1O`: the molecule was classed as inactive.
For `C[C@@H]1CCC[C@H](C)N1CCCC(O)(c1ccccc1)c1ccccn1` (stereo partly specified), the molecule was called inactive.
Take `C=C(C)C(=O)OCC(O)CO` (stereo unspecified): the outcome was inactive.
On to `CCCCCCOC(=O)NC(=N)c1ccc(NCc2nc3cc(C(=O)N(CCC(=O)OCC)c4ccccn4)ccc3n2C)cc1`, for which the outcome was inactive.
On to `CCCCCN(CCCOC)C(=O)C(CCC(=O)O)NC(=O)c1ccc(Cl)c(Cl)c1` (stereo unspecified), for which the outcome was inactive.
`CCCCC(O)/C=C(C)/C=C/C=C/C(=O)N1CCCC1=O` (stereo unspecified): the call was inactive.
Regarding `O=C(CO)[C@@H](O)[C@H](O)[C@@H](O)CO`, the outcome was inactive.
With `Fc1ccc(C(c2ccc(F)cc2)N2CCNCC2)cc1`, the molecule was classed as inactive.
